# This is part of a sample that, as a whole, favours compounds with a hit. Of some 79,000 tested, about 15% had one in any assay. Calls of active or inactive are those of the source. No stated cut-off is given here; in the data, active means growth inhibition above about 70%; inactive means the rest.
# Assay: NCI Yeast Anticancer Drug Screen. Data for the sgs1 strain (AID 173);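 further: 0% = growth of vehicle-only control cultures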
# Settings: S. cerevisiae sgs1 mutant, at 33.0 µM, active compounds read high
# In short: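 Vehicle-treated cultures served as reference for growth inhibition of a yeast strain altered in DNA damage repair or cell cycle control after compound exposure.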
row,Compound,growth inhibition
1,CCOP(=O)(OCC)C(Cc1ccccc1)N=C(c1ccccc1)c1ccccc1 (stereo not drawn),93% (active)
2,CCc1ncnc2cc(OCC3CO3)c(OC)cc12 (stereo not drawn),82% (active)
3,CCOC(=O)[C@H]1Nc2ccccc2C2c3ccccc3CC21 (stereo partly drawn),64% (inactive)
4,O=CNc1ccc2c(c1)C(=O)c1ccccc1-2,52% (inactive)
5,CCOc1ccc2c(c1)c(CC(=O)O)cn2C,63% (inactive)
6,OC1CSCCCSCCSCCCSC1,-14% (inactive)
7,N#Cc1c(N)[nH]c2ccc(Sc3ccccc3)cc12,95% (active)
8,Cc1ccc(-c2ccc(Nc3c4ccccc4nc4ccccc34)cc2)cn1,94% (active)
9,c1ccc2c(c1)NC(NC1Nc3ccccc3N1)N2,12% (inactive)
10,OC(COc1cccc2ccccc12)CN1CCOCC1 (stereo not drawn),59% (inactive)
11,CCC/C(Cl)=N\OC(=O)Nc1ccc(Br)cc1,98% (active)
12,COc1ccc(/C=C2\SC(=S)N(/C=C/c3nc4ccccc4[nH]c3=O)C2=O)cc1OC,85% (active)
13,O=C(NNc1ccnc2cc(Cl)ccc12)/C(=C\c1ccccc1Cl)NC(=O)c1ccccc1,38% (inactive)
14,CSC1=NNC(SC)=NN1,75% (active)
15,Cc1c(C2=C(Br)C(=O)N(C)C2=O)c(=O)n(C)c(=O)n1C,60% (inactive)
16,NCCNc1ccc(NCCN)c2c1C(=O)c1c(O)ccc(O)c1C2=O,86% (active)
17,Cn1c(=O)c(-c2ccccc2)c(N=[N+]=[N-])c2ccccc21,91% (active)
18,CCCCCCCCCCCCCCCCCCOCC(O)COP(=O)(O)OCC1OC(n2cc(F)c(=O)[nH]c2=O)CC1O (stereo not drawn),95% (active)
19,CCS(=O)(=O)c1ccc(/C=C/C=N/NC(=S)NCC(C)C)cc1,1% (inactive)
20,CCC(=O)Oc1c(Cl)cc(Cl)c2ccccc12,9% (inactive)

row,Compound,growth inhibition
1,COc1cc2c3c(cccc3c1)C(=O)N(CCN(C)C)C2=O,-15% (inactive)
2,CN(C)c1ccc(C(C#N)=C(C#N)C#N)cc1,-2% (inactive)
3,O=C(CCCN1CCC2(CC1)CC(=O)N(N1CCCCCC1)C2=O)c1ccc(F)cc1,73% (active)
4,O=C1C2C(C(=O)N1c1ccc(OCc3ccccc3)cc1)C1c3ccccc3C2C2CCCCN21 (stereo not drawn),19% (inactive)
5,CCN(CC)CCC(=O)c1ccc(Oc2ccc(F)cc2)cc1,59% (inactive)
6,O=Nc1c(NO)ccc2nn(-c3ccccc3)nc12,99% (active)
7,CC(=O)SCCC[Si](C)(C)CCCSC(C)=O,29% (inactive)
8,O=C(O)C1CCCCC1c1c2ccc(=O)c(O)c-2oc2c(O)c(O)ccc12 (stereo not drawn),33% (inactive)
9,Cc1ccc(NN(NC(=O)OC(C)C)C(=O)OC(C)C)cc1,14% (inactive)
10,O=C1c2ccccc2C(=O)c2cc(CBr)ccc21,74% (active)
11,Cc1c(C(Cc2ccccc2N(C)C(=O)/C=C\C(=O)O)c2c[nH]c3ccccc23)c2ccccc2n1C (stereo not drawn),7% (inactive)
12,CC(C)/C(Cl)=N\OC(=O)Nc1ccc(F)cc1,89% (active)
13,O=C1OC(=O)C2CCCC3CCCC1C32 (stereo not drawn),94% (active)
14,CCOC(=O)C(NC(=O)c1ccccc1)(N1CCN(c2cc3c(cc2F)c(=O)c(C(=O)O)cn3C2CC2)CC1)C(F)(F)F (stereo not drawn),3% (inactive)
15,COc1ccc(NC(=S)N/N=C(\c2ccccc2)c2ccccn2)cc1,52% (inactive)
16,C=CCC1=C(C)C(OC(=O)/C=C/c2ccccc2)CC1=O (stereo not drawn),6% (inactive)
17,NNc1c(F)c(F)cc(F)c1F,32% (inactive)
18,COP(=O)(OC)/C(=C\C1=CN(C(c2ccccc2)(c2ccccc2)c2ccccc2)CN1)NC=O,79% (active)
19,COC(=O)c1cc(-c2ccc(C)cc2)[nH]c(=O)c1C#N,-2% (inactive)

# Same assay, conditions: S. cerevisiae sgs1 mutant, at 100.0 µM, active compounds read high
row,Compound,growth inhibition
1,CCOP(=O)(OCC)C(Cc1ccccc1)N=C(c1ccccc1)c1ccccc1 (stereo not drawn),97% (active)
2,CCc1ncnc2cc(OCC3CO3)c(OC)cc12 (stereo not drawn),91% (active)
3,CCOC(=O)[C@H]1Nc2ccccc2C2c3ccccc3CC21 (stereo partly drawn),72% (active)
4,O=CNc1ccc2c(c1)C(=O)c1ccccc1-2,94% (active)
5,CCOc1ccc2c(c1)c(CC(=O)O)cn2C,89% (active)
6,OC1CSCCCSCCSCCCSC1,-24% (inactive)
7,N#Cc1c(N)[nH]c2ccc(Sc3ccccc3)cc12,97% (active)
8,Cc1ccc(-c2ccc(Nc3c4ccccc4nc4ccccc34)cc2)cn1,88% (active)
9,c1ccc2c(c1)NC(NC1Nc3ccccc3N1)N2,16% (inactive)
10,OC(COc1cccc2ccccc12)CN1CCOCC1 (stereo not drawn),56% (inactive)
11,CCC/C(Cl)=N\OC(=O)Nc1ccc(Br)cc1,98% (active)
12,COc1ccc(/C=C2\SC(=S)N(/C=C/c3nc4ccccc4[nH]c3=O)C2=O)cc1OC,94% (active)
13,O=C(NNc1ccnc2cc(Cl)ccc12)/C(=C\c1ccccc1Cl)NC(=O)c1ccccc1,38% (inactive)
14,CSC1=NNC(SC)=NN1,98% (active)
15,Cc1c(C2=C(Br)C(=O)N(C)C2=O)c(=O)n(C)c(=O)n1C,94% (active)
16,NCCNc1ccc(NCCN)c2c1C(=O)c1c(O)ccc(O)c1C2=O,63% (inactive)
17,Cn1c(=O)c(-c2ccccc2)c(N=[N+]=[N-])c2ccccc21,92% (active)
18,CCCCCCCCCCCCCCCCCCOCC(O)COP(=O)(O)OCC1OC(n2cc(F)c(=O)[nH]c2=O)CC1O (stereo not drawn),97% (active)
19,CCS(=O)(=O)c1ccc(/C=C/C=N/NC(=S)NCC(C)C)cc1,48% (inactive)
20,CCC(=O)Oc1c(Cl)cc(Cl)c2ccccc12,43% (inactive)

row,Compound,growth inhibition
1,COc1cc2c3c(cccc3c1)C(=O)N(CCN(C)C)C2=O,-11% (inactive)
2,CN(C)c1ccc(C(C#N)=C(C#N)C#N)cc1,44% (inactive)
3,O=C(CCCN1CCC2(CC1)CC(=O)N(N1CCCCCC1)C2=O)c1ccc(F)cc1,77% (active)
4,O=C1C2C(C(=O)N1c1ccc(OCc3ccccc3)cc1)C1c3ccccc3C2C2CCCCN21 (stereo not drawn),94% (active)
5,CCN(CC)CCC(=O)c1ccc(Oc2ccc(F)cc2)cc1,96% (active)
6,O=Nc1c(NO)ccc2nn(-c3ccccc3)nc12,98% (active)
7,CC(=O)SCCC[Si](C)(C)CCCSC(C)=O,48% (inactive)
8,O=C(O)C1CCCCC1c1c2ccc(=O)c(O)c-2oc2c(O)c(O)ccc12 (stereo not drawn),74% (active)
9,Cc1ccc(NN(NC(=O)OC(C)C)C(=O)OC(C)C)cc1,15% (inactive)
10,O=C1c2ccccc2C(=O)c2cc(CBr)ccc21,94% (active)
11,Cc1c(C(Cc2ccccc2N(C)C(=O)/C=C\C(=O)O)c2c[nH]c3ccccc23)c2ccccc2n1C (stereo not drawn),46% (inactive)
12,CC(C)/C(Cl)=N\OC(=O)Nc1ccc(F)cc1,99% (active)
13,O=C1OC(=O)C2CCCC3CCCC1C32 (stereo not drawn),98% (active)
14,CCOC(=O)C(NC(=O)c1ccccc1)(N1CCN(c2cc3c(cc2F)c(=O)c(C(=O)O)cn3C2CC2)CC1)C(F)(F)F (stereo not drawn),2% (inactive)
15,COc1ccc(NC(=S)N/N=C(\c2ccccc2)c2ccccn2)cc1,97% (active)
16,C=CCC1=C(C)C(OC(=O)/C=C/c2ccccc2)CC1=O (stereo not drawn),53% (inactive)
17,NNc1c(F)c(F)cc(F)c1F,66% (inactive)
18,COP(=O)(OC)/C(=C\C1=CN(C(c2ccccc2)(c2ccccc2)c2ccccc2)CN1)NC=O,97% (active)
19,COC(=O)c1cc(-c2ccc(C)cc2)[nH]c(=O)c1C#N,-4% (inactive)
